The values below come from PubChem BioAssay (Tox21).

“And” between values parts separate entries of the source, which are not always exact repeats. Identical values can stand only once. Inconclusive results are not listed. More than one record can exist for a structure, and the calls need not agree. The source made the active and inactive calls. Unless noted, calls follow the shape of the full dose curve.

Assay [1] in a line: Nuclear factor erythroid 2-related factor 2/antioxidant responsive element (Nrf2/ARE) small molecule agonists: qHTS cell viability counter screen in human keratinocytes (AID 1919968; active = well fitted curve in the direction sought with a large enough effect in the repeat runs; an effect the other way counts as inactive or inconclusive; also: nearly all actives have a fitted effect of over 55% in size; also: potency is read from the fitted curve at half-maximal effect). In a few lines:
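CellTiter-Fluor fluorescence, read 1 h after reagent, gave viability in the same wells as the ARE-luciferase assay. KeratinoSens cells (1,500/well) had 23 h compound exposure at 37 C/5% CO2 following 5 h plating.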
For orientation: In qHTS, concentration-response curves come from the screen itself.

Assay [2] is described as follows: Nuclear factor erythroid 2-related factor 2/antioxidant responsive element (Nrf2/ARE) small molecule agonists: luciferase reporter gene qHTS assay in human keratinocytes (AID 1919969). Also: nearly all actives have a fitted effect of over 35% in size. Also: potency is read from the fitted curve at half-maximal effect.
For assay [3], the target named is Gonadotropin-releasing hormone receptor (Homo sapiens) (UniProt P30968). In words: Human gonadotropin-releasing hormone receptor (GnRHR) small molecule agonists, calcium flux assay in GnRHR-HEK293 cells (AID 1920063). Also: nearly all actives have a fitted effect of over 35% in size. An outline of the steps: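 Agonist mode: compounds at 15 concentrations, in triplicate, went onto calcium dye-loaded GnRHR-HEK293 cells. Intracellular calcium was then followed as 480/540 nm fluorescence at 1 s intervals over 3 min.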
In general terms: Calcium assays in cells follow changes in intracellular calcium, usually with a dye or a luminescent sensor.

Assay [4] deals with KiSS-1 receptor (Homo sapiens) (UniProt Q969F8). The assay can be described thus: Human kisspeptin (KISS1R) small molecule agonists, calcium flux assay in KISS1R-HEK293 cells (AID 1920064; active = well fitted curve in the direction sought with a large enough effect in the repeat runs; an effect the other way counts as inactive or inconclusive). In a few lines: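 Agonist mode: intracellular calcium rise tracked at 1 s intervals over 3 min (480/540 nm) immediately after compound addition to dye-loaded KISS1R-HEK293 stable cells. Each compound tested at 15 concentrations in triplicate.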

A short description of assay [5]: G protein-coupled receptor (GPCR) small molecule agonists, calcium flux assay: HEK293 wild type cell line counter screen (AID 1920065). An outline of the steps:
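Calcium flux counter screen: compound added in agonist mode at 15 concentrations in triplicate to dye-loaded parental HEK293 cells. Fluorescence (480/540) read kinetically for 3 min; ATP served as positive control.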

Assay [6] in a line: p53 small molecule agonists, cell-based qHTS assay with rat liver microsomes (AID 1963578). An outline of the steps:
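Quantitative HTS of the Tox21 10K library: p53RE-bla cells, rat liver microsomes plus NADPH at 0.5 mg/mL final each, 16 h at 37 C, beta-lactamase fluorescence detection.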

Assay [7] in a line: p53 small molecule agonists, cell-based qHTS assay with rat liver microsomes: qHTS cell viability counter screen (AID 1963580). Also: nearly all actives have a fitted effect of over 45% in size. Also: potency is read from the fitted curve at half-maximal effect. An outline of the steps: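 After the beta-lactamase ratio was read, CellTiter-Glo was added to the same wells and luminescence measured at 30 min; cells had been treated 16 h at 37 C with compounds, rat liver microsomes and NADPH (0.5 mg/mL final each).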

The nature of assay [8]: p53 small molecule agonists, cell-based qHTS assay: qHTS cell viability counter screen (AID 1963581). Also: nearly all actives have a fitted effect of over 45% in size. Also: potency is read from the fitted curve at half-maximal effect. An outline of the steps: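 Counter screen read by CellTiter-Glo luminescence (ATP content, 30 min at room temperature), run in the same wells as the beta-lactamase reporter read. HCT-116 p53RE-bla cells saw compounds for 16 h at 37 C.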
Assay [9] deals with 5-hydroxytryptamine receptor 2A (Homo sapiens) (UniProt P28223). The assay can be described thus: 5-hydroxytryptamine receptor 2A (HTR2A) small molecule antagonists, cell-based qHTS assay (AID 1963586). Also: nearly all actives have a fitted effect of over 45% in size. In a few lines:
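CHO cells stably expressing human HTR2A were plated for 18 h at 37 C, then loaded with calcium dye for 1 h. Compounds were preincubated 5 min at room temperature before DOI (4 nM solution) was added. Kinetic fluorescence was read for 3 min.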

Assay [10] shares this target. The assay can be described thus: 5-hydroxytryptamine receptor 2A (HTR2A) small molecule agonists, cell-based qHTS assay (AID 1963587). Also: nearly all actives have a fitted effect of over 30% in size. An outline of the steps: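 CHO cells stably expressing human HTR2A, plated 18 h, loaded with calcium dye 1 h at 37 C. Agonist mode: compounds added and intracellular calcium fluorescence recorded kinetically for 2 min at 1 sec intervals.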

The target in assay [11] is Muscarinic acetylcholine receptor M1 (Homo sapiens) (UniProt P11229). In words: Cholinergic receptor muscarinic 1 (CHRM1) small molecule agonists, cell-based qHTS assay (AID 1963589). Also: nearly all actives have a fitted effect of over 35% in size. An outline of the steps: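 Agonist-mode calcium-flux screen: compounds at 15 concentrations, three independent runs, were pin-transferred onto dye-loaded human CHRM1-CHO cells. Fluorescence was then recorded kinetically every second over minutes.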

The nature of assay [12]: cAMP Responsive Elements (CRE) small molecule agonists, cell-based qHTS assay (AID 1963590). In a few lines:
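Agonist mode: compound added to CRE-bla HEK 293T cells (2,000/well, 18 h after plating) for 3 h at 37 C/5% CO2. Reporter activity detected via FRET beta-lactamase substrate, 2 h room-temperature loading.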

A short description of assay [13]: cAMP Responsive Elements (CRE) small molecule antagonists, cell-based qHTS assay (AID 1963591; active = well fitted inhibition curve with a large enough effect in the signal ratio in the repeat runs, not every such curve was filed as active; the % refers to the signal ratio). In a few lines:
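Antagonist mode: compounds are added alongside the adenylyl cyclase activator NKH477 (0.25 uM final) to CRE-bla HEK293T cells for 3 h. LiveBLAzer FRET substrate, 2 h at room temperature, reports bla expression.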

Assay [14] deals with Beta-2 adrenergic receptor (Homo sapiens) (UniProt P07550). The assay can be described thus: Adrenergic beta2 receptor (ADRB2) small molecule agonists, cell-based qHTS assay (AID 1963593).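 Also: CHO cells stably overexpressing human ADRB2.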 In a few lines:
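CHO cells stably over-expressing ADRB2 were plated overnight at 37C, then dosed with compounds plus a stimulation mix containing 100uM IBMX and 25uM Ro-20-1724 for 0.5hr at room temperature. cAMP was measured by HTRF competition, 1hr.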

Assay [15] addresses D(2) dopamine receptor (Homo sapiens) (UniProt P14416). The assay can be described thus: Dopamine D2 receptor (DRD2) small molecule agonists, cell-based qHTS assay (AID 1963594). Also: nearly all actives have a fitted effect of over 35% in size. In a few lines:
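HEK293 cells stably expressing human DRD2, pre-treated with PDE inhibitor Ro20-1724 (0.1 mM final) and compound 10 min at room temperature, then stimulated with NKH477 (200nM […]) for 30 min. cAMP read by HTRF (665/620 nm).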

Assay [16] has the same target. The assay can be described thus: Dopamine D2 receptor (DRD2) small molecule antagonists, cell-based qHTS assay (AID 1963595; active = well fitted inhibition curve with a large enough effect in the signal ratio in the repeat runs, with a control signal flat; the % refers to the signal ratio). In a few lines: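 Stable D2 receptor HEK293 line, 24 h after seeding. Compound preincubated 10 min, then quinpirole (12 nM) with forskolin analogue NKH477 (200 nM), 30 min, room temperature. Detection by time-resolved FRET of cAMP.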
Assay [17] can be described thus: p53 small molecule agonists, cell-based qHTS assay with human liver microsomes: qHTS cell viability counter screen (AID 1963579). Also: nearly all actives have a fitted effect of over 45% in size. An outline of the steps:
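Viability of p53RE-bla cells is measured as CellTiter-Glo luminescence following a 16 h, 37 C incubation with compound, liver microsomes from human donors and NADPH.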

Assay [18] can be described thus: p53 small molecule agonists, cell-based qHTS assay (AID 1963582; active = well fitted activation curve with a large enough effect in the signal ratio in the repeat runs, not every such curve was filed as active; the % refers to the signal ratio). In a few lines:
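Read-out is beta-lactamase FRET fluorescence after 2 h at room temperature with LiveBLAzer B/G substrate. p53 response element-bla cells were treated 16 h at 37 C with compounds in DMSO, added 5 h after seeding.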

In assay [19] the target is Muscarinic acetylcholine receptor M1 (Homo sapiens) (UniProt P11229). In words: Cholinergic receptor muscarinic 1 (CHRM1) small molecule antagonists, cell-based qHTS assay (AID 1963588). Also: nearly all actives have a fitted effect of over 40% in size. An outline of the steps: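 Compounds were tested at 15 concentrations in three independent runs. Dye-loaded CHRM1-CHO cells were exposed 5 min at room temperature before stimulation by acetylcholine added at 50nM. Intracellular calcium was read kinetically on FDSS for 3 min.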

The target of assay [20] is Beta-2 adrenergic receptor (Homo sapiens) (UniProt P07550). In words: Adrenergic beta2 receptor (ADRB2) small molecule antagonists, cell-based qHTS assay (AID 1963592). Also: series mostly up to about 92 µM; nearly all actives have a fitted effect of over 50% in size. An outline of the steps: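 Assay format: CHO-ADRB2 cells, 18-20hr seeding at 37C/5% CO2, then compound plus 1nM isoproterenol agonist mix for 0.5hr RT. Homogeneous time-resolved fluorescence cAMP detection after 1hr, expressed as 665/615 nm ratio.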
% is scaled to controls: 0 for no effect and ±100 for the full control effect.

Sequence of Beta-2 adrenergic receptor (Homo sapiens) (P07550 whole entry, looked up): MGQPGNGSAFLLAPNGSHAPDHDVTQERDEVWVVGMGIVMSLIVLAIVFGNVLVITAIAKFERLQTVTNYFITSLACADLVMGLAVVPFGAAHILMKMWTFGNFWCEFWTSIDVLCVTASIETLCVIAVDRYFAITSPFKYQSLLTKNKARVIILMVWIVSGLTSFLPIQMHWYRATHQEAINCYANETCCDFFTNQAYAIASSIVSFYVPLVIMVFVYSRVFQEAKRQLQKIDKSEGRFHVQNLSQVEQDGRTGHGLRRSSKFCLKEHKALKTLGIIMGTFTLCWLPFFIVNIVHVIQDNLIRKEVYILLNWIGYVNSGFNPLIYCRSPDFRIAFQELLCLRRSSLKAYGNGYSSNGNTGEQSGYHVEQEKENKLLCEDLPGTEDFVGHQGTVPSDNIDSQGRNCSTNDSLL
Sequence of KiSS-1 receptor (Homo sapiens) (Q969F8 whole entry, looked up): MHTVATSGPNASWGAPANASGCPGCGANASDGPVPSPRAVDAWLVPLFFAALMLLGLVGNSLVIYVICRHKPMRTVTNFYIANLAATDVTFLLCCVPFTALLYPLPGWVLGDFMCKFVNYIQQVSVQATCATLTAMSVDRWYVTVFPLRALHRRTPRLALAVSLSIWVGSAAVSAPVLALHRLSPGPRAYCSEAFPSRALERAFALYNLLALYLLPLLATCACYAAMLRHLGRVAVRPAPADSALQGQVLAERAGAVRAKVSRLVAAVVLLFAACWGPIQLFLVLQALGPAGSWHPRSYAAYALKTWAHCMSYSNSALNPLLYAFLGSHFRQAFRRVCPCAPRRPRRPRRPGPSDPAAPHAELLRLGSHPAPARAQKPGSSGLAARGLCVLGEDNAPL
Sequence of Gonadotropin-releasing hormone receptor (Homo sapiens) (P30968 whole entry, looked up): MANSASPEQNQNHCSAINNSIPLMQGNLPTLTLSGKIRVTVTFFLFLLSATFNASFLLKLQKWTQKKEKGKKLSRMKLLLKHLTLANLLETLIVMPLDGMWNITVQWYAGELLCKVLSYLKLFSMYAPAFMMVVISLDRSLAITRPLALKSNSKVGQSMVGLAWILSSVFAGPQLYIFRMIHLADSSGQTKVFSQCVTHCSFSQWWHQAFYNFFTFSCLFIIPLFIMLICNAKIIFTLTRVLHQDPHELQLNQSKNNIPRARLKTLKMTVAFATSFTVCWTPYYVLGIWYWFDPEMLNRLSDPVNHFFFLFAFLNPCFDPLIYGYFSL
Sequence of D(2) dopamine receptor (Homo sapiens) (P14416 whole entry, looked up): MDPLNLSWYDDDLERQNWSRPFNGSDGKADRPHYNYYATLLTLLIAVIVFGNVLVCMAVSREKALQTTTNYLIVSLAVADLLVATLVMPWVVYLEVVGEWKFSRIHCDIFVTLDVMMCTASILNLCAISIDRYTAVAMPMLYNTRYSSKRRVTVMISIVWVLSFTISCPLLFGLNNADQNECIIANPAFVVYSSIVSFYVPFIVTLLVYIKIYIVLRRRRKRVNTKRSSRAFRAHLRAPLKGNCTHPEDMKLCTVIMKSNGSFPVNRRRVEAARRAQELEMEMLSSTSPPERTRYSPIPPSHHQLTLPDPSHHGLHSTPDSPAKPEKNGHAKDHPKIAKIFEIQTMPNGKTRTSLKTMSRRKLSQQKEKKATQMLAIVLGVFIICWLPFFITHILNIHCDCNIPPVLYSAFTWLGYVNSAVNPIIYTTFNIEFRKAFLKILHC
Sequence of Muscarinic acetylcholine receptor M1 (Homo sapiens) (P11229 whole entry, looked up): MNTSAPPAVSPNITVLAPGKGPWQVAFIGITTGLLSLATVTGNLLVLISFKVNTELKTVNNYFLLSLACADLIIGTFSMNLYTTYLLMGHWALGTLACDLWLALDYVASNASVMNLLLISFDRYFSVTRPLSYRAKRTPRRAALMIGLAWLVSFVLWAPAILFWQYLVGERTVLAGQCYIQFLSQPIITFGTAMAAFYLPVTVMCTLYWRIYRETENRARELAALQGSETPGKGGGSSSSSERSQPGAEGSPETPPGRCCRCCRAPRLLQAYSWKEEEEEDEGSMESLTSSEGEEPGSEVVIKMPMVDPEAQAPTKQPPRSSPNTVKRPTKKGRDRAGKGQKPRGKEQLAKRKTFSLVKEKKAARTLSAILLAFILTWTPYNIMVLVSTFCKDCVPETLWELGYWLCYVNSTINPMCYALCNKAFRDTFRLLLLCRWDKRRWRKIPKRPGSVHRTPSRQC
Sequence of 5-hydroxytryptamine receptor 2A (Homo sapiens) (P28223 whole entry, looked up): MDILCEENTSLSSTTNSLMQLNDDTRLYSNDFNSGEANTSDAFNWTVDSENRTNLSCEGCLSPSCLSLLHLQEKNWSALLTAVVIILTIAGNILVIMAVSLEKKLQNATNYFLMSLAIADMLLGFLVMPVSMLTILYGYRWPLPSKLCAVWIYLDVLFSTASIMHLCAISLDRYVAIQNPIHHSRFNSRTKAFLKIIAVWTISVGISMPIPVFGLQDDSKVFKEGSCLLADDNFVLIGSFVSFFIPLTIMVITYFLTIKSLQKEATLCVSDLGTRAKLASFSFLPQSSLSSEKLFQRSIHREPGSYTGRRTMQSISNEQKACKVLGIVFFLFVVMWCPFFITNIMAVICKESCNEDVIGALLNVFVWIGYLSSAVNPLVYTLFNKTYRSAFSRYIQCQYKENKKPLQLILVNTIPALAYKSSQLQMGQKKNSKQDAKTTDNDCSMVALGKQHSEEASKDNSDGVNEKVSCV

Regarding `CCCCCCCC/C=C\CCCCCCCC(=O)OCCCC`, the activity change, negative = cytotoxicity in assay [1] was 4.3% [at 19 µM] (inactive); in [7] it was 7.39% [at 13.5 µM] (inactive); in assay [8], 6.46% [at 13.5 µM] (inactive). Besides, in [2], the activity, positive = activation is 8.08% [at 19 µM] (inactive). For the same compound, in assay [3], the activity change was 1.13% [at 11.8 µM, stronger effect = higher value] (inactive). Further, the activation in assay [4] is 1.04% [at 15.8 µM] (inactive); in assay [5] it was 0.0792% [at 11.8 µM] (inactive); in [6], -0.57% [at 13.6 µM] (inactive); in assay [10], 5.55% [at 15.9 µM] (inactive); in assay [11], -0.0084% [at 15.8 µM] (inactive); in [12], 0.955% [at 19 µM] (inactive). For the same compound, the values for the activation in [14] and in [15] were 25.8% [at 19 µM] (inactive) and -5.29% [at 19 µM] (inactive), respectively. In [9], the activity, negative = inhibition was -6.13% [at 12.7 µM] (inactive). For the same compound, the activity change, negative = inhibition was -13.9% [at 18.9 µM] (inactive) in assay [13] and -12.5% [at 18.9 µM] (inactive) in [16].
With `c1cnccn1`, the Potency result in assay [1], in [2], in assay [3], in assay [4], in [5] and in assay [17] was “inactive” throughout. Moreover, the Potency entry in assay [7], in assay [8], in assay [18], in [9], in [10] and in assay [19] was “inactive” each time. Also, the Potency result in assay [11], in assay [12], in assay [13], in assay [20], in assay [15] and in [16] was “inactive” throughout.
`CC(=O)Oc1ccccc1C(=O)Nc1ncc([N+](=O)[O-])s1`: the Potency in assay [1] was 55.6 µM (active); in [2], 39.3 µM (active) and 29.8 µM (active); in [7] it was 41.6 µM (active) and inactive; in [8], 11.7 µM (active). The Potency result in assay [3], in [4], in assay [5], in [17], in [18] and in assay [9] was “inactive” throughout. The Potency entry in assay [10], in assay [19], in assay [11], in assay [15] and in assay [16] was “inactive” in each case.
For `CCOc1ccccc1C(N)=O`, the Potency result in assay [1], in [3], in assay [4], in assay [5], in assay [17] and in [7] was “inactive” each time. The Potency result in assay [8], in [18], in [9], in assay [10], in [19] and in assay [11] was “inactive” in each case. The Potency result in [12], in [13], in assay [20], in [14], in assay [15] and in assay [16] was “inactive” in each case. Besides, the Potency result in [2] was “inactive and 33.5 µM (active)”.
Consider `CCCC(=O)c1ccccc1`, for which the Potency entry in [1], in assay [2], in assay [3], in [4], in assay [5] and in assay [17] was “inactive” in each case. Moreover, the Potency result in assay [7], in [8], in assay [18], in assay [9], in [10] and in assay [19] was “inactive” throughout. Further, the Potency entry in assay [11], in assay [13], in assay [20], in assay [15] and in [16] was “inactive” throughout.
`CCCC(=O)OCc1ccccc1`: the Potency result in assay [1], in assay [2], in [3], in assay [4], in assay [5] and in assay [6] was “inactive” in each case. The Potency entry in [7], in assay [18], in assay [9], in assay [10], in assay [19] and in assay [11] was “inactive” each time. The Potency result in [12], in [13], in assay [20], in assay [14] and in [15] was “inactive” throughout.
On to `CCCCc1ccc2cccc(S(=O)(=O)O)c2c1`, for which the Potency entry in assay [1], in assay [2], in [3], in assay [4], in [5] and in assay [17] was “inactive” throughout. Further, the Potency result in [7], in assay [8], in [18], in [9], in assay [19] and in assay [11] was “inactive” each time. Moreover, the Potency entry in [12], in assay [13], in [20], in assay [14], in assay [15] and in assay [16] was “inactive” in each case.
